High-throughput results deposited in PubChem by National Center for Advancing Translational Sciences (NCATS).
Hits are enriched below; roughly 21% of the tested compounds scored in any of these assays.
ELG1 repair inh: inhibitors of ELG1-dependent DNA repair in HEK293T cells | actives 2.3% (n = 330,000) | AID 504467 | HEK293T ELG1-luciferase reporter, luminescence, 16 h; DNA damage induced by 5-fluorouridine | Potency, µM (highest dose often 46.1 µM), without a hit: top-dose activity change, negative = inhibition, hits mostly inhibitors; further: potency means the concentration at half of the fitted maximal effect; nearly all actives have a fitted effect of over 55% in size
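Quantitative HTS, concentration-response format. 2,000 cells/well co-treated with 5-fluorouridine and compound, 16 hr in 5% CO2 at 37 °C; ONE-Glo luminescence read after 30 min.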
RORg inh: inhibitors of mouse ROR gamma transcriptional activity; Drosophila S2 Gal4-RORgamma UAS-luciferase reporter, 20 h; AID 2551; Potency, µM (titrated, usually from 53.6 µM), for the others: top-dose activity change, negative = inhibition, usual class: inhibitors; P51450; actives 5.4% (n = 310,000); further: potency means the concentration at half of the fitted maximal effect; nearly all actives have a fitted effect of over 60% in size
Target sequence (P51450 whole entry, looked up, the tested form may be a part): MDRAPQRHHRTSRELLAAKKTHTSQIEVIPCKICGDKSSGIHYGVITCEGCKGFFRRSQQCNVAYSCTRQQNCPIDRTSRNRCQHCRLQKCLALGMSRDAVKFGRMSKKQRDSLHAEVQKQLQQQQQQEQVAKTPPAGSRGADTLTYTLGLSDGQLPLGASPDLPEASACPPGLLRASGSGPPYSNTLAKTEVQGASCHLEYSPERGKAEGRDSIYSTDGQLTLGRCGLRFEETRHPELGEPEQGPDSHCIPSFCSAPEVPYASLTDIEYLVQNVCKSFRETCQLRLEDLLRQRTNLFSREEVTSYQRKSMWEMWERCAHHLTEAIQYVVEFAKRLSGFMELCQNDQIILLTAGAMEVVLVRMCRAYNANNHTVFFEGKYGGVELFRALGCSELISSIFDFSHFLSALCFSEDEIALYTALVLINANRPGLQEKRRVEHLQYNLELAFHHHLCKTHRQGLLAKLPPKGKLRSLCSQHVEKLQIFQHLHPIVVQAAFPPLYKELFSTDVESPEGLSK
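Stable Schneider cell line, Gal4 DNA-binding domain fused to ROR gamma, UAS-luciferase. Cmpd 1 hr RT → CuSO4 700 uM final → 20 hr RT → luciferase reagent 10 min → luminescence.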
VP16 counter: inhibits Gal4-VP16 luciferase reporter, ROR gamma counter-screen. Drosophila S2 Gal4-VP16 UAS-luciferase, luminescence, 20 h. Potency, µM (titrated, usually from 53.6 µM), for inactives: at the highest dose activity, negative = inhibition, usual class: inhibitors. actives 3.5% (n = 310,000);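 further: Gal4-VP16 expression switched on by copper sulfate through the metallothionein promoter; potency means the concentration at half of the fitted maximal effect; nearly all actives have a fitted effect of over 50% in size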
DT40 TDP1 CPT: growth inhibition of DT40 Tdp1-/-;hTDP1 cells with camptothecin (screen for TDP1 inhibitors). chicken DT40 Tdp1-/-;hTDP1 cells + 20 nM CPT, ATP luminescence, 48 h. AID 686979. Potency, µM (top dose mostly 46.2 µM), for the others: at the highest dose activity change, negative = growth inhibition, actives largely listed as inhibitors. actives 12% (n = 420,000); further: potency means the concentration at half of the fitted maximal effect; nearly all actives have a fitted effect of over 55% in size
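Cell growth measured by CellTiter-Glo luminescence after a minimum 48 h, 37 C compound exposure with 20 nM CPT in Tdp1-knockout DT40 cells stably expressing hTDP1, seeded 400/well; qHTS titration format.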
IL1B secr inh: blocks inflammasome-driven IL-1 beta release; AID 743279; actives 4.7% (n = 360,000); THP-1 LPS/ATP IL-1B secretion, AlphaLISA, 16 h; stronger effect = lower value; activity change, % at 57.5 µM; in the data active means activity change below about -50%; inconclusive means mostly about -30% to -49%
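THP-1 cells pretreated 1 hr with compounds (up to 57.5 uM final), then stimulated with LPS (250 ng/mL final) plus ATP (1.25 mM final); secreted IL-1B measured by AlphaLISA after 16 hr, decreased signal indicating inhibition.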
DT40 TDP1 no CPT: qHTS for Inhibitors of human tyrosyl-DNA phosphodiesterase 1 (TDP1): qHTS in cells in absence of CPT. actives 15% (n = 420,000). Potency, µM (series often up to 46.2 µM), for inactives: at the highest dose activity change, negative = growth inhibition, actives largely listed as inhibitors. DT40 Tdp1-/- hTDP1 cells, no CPT, ATP luminescence, 48 h. AID 686978, 2013; further: potency means the concentration at half of the fitted maximal effect; nearly all actives have a fitted effect of over 55% in size
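No-CPT arm: Tdp1-/-;hTDP1 DT40 cells (400/well) plus compounds, incubated ≥48 hr at 37 °C. Readout CellTiter-Glo luminescence.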
Starred values were filed as active, the others as inactive; ? = inconclusive; . = not tested or not shown; ! = a repeat was not active; [ ] = another dose, or the depositor's remark. Unless noted, the call rests on the fitted dose curve; in most records, active means well fitted curve in the direction sought with a large enough effect; inconclusive means small, poorly fitted or top-dose-only effect, or another doubt; inactive means no such curve, though single readings can be large; an effect the other way counts as inactive or inconclusive. On the % scale 0 is the no-effect control and ±100 the full control effect.

SMILES	ELG1 repair inh	RORg inh	VP16 counter	DT40 TDP1 CPT	IL1B secr inh	DT40 TDP1 no CPT
Cc1oc(-c2ccccc2)nc1CS(=O)CC(=O)N1CCc2ccccc2C1 (stereo unspecified)	-1%	?	-2%	9.2µM*	11	26µM*
CCCCN(C(=O)C1CCCO1)c1c(N)n(CCC)c(=O)[nH]c1=O (stereo unspecified)	-1%	.	.	2%	13	11%
COC(=O)C1(CC2CC(c3cccc(Br)c3)=NO2)CCN(C(=O)OC(C)(C)C)CC1 (stereo unspecified)	?	34%	-2%	?	-9	?
CCOc1cc(C2NC(=O)c3c(sc4c3CCN(C)C4)N2)ccc1OC(=O)c1ccccc1Cl (stereo unspecified)	.	.	.	5%	.	2%
O=C(CS)Nc1ccc2ccccc2c1	-29%	11%	0%	2.9µM*	-95*	4.1µM*
O=C(OC(C(=O)c1c[nH]c2ccccc12)c1ccccc1)c1cnccn1 (stereo unspecified)	-1%	0%	-11%	-24%	-3	-13%
O=C(CCSc1ccccc1)Nc1nnc(-c2ccccc2)o1	0%	10µM*	11µM*	-11%	47	-8%
COc1ccc(OC)c(-c2csc(NC(=O)CN3C(=O)C4CCCCC4C3=O)n2)c1 (stereo unspecified)	2%	.	.	-25%	-56*	-16%
CN1CCN(c2nc(Nc3ccc(F)cc3)nc(Nc3ccc(F)cc3)n2)CC1	10%	-43%	-4%	21µM*	-56*	?
CCOCCCNC(=O)C(c1ccc(C)cc1)N(Cc1cccs1)C(=O)c1ccccc1O (stereo unspecified)	-8%	16%	-4%	-6%	-108*	?
COc1ccc(NC(=O)Nc2ccccc2F)cc1Cl	?	3%	-2%	-10%	-22	-25%
c1coc(CNc2nc[n+]3c4c2ncn4CC3)c1	.	.	.	-21%	.	-21%
CC(O)(c1ccccc1)c1nc(-c2cccc(C#N)c2)cs1 (stereo unspecified)	.	.	.	?	2	?
O=C(CC1S/C(=N/N=C/c2cccs2)NC1=O)Nc1ccccc1F (stereo unspecified)	?	8.9µM*	-23%	-23%	15	-4%
CCN(CC)c1ccc(NC2CC(=O)N(CCc3ccc(OC)cc3)C2=O)cc1 (stereo unspecified)	-1%	-28%	2%	13µM*	-10	15µM*
COC(=O)CCN1CCN(S(=O)(=O)c2ccccc2Br)CC1	2%	-26%	-4%	-12%	7	-14%
COc1ccc(Nc2cc(NCCCO)c([N+](=O)[O-])c3nonc23)cc1	0%	-2%	-21%	-25%	39	1%
O=C(C[N+]1(CC(O)c2ccccc2)CCOCC1)c1ccccc1 (stereo unspecified)	.	.	.	1%	.	-12%
CCOc1ccc(NC(=S)N(CCc2c(C)[nH]c3ccccc23)Cc2ccco2)cc1	?	?	?	13µM*	?	?
Cc1cc(C)c2c(=O)n(CC(=O)N3CCC(N4CCCCC4)CC3)sc2n1	14%	?	?	15µM*	15	15µM*
O=C(Nc1ccccc1)c1cc(S(=O)(=O)NCc2ccncc2)ccc1Cl	?	?	?	9.2µM*	3	8.2µM*
CCCCOC(=O)c1ccc(NS(=O)(=O)c2c(C)nc3scc(C)n3c2=O)cc1	.	.	.	13µM*	.	23µM*
O=C(O)c1ccc(Cl)c(S(=O)(=O)Nc2ccccc2N2CCOCC2)c1	-12%	1%	1%	2%	7	0%
CCCCC1=CC2=C(c3ccco3)C(=O)C(C)(OC(=O)c3ccc(OC)cc3)C(=O)C2=CN1C1CCCCC1 (stereo unspecified)	-9%	38%	-5%	4.6µM*	-14	4.6µM*
Cc1c(C)n(Cc2ccc(F)cc2)c2ccc(C(=O)N3CCN(c4ccc(Cl)cc4)CC3)cc12	.	.	.	18µM*	.	?
SMILES	ELG1 repair inh	RORg inh	VP16 counter	DT40 TDP1 CPT	IL1B secr inh	DT40 TDP1 no CPT
Cc1ccc(-c2nc(CS(=O)CC(=O)N3CCN(c4ccc(Cl)cc4)CC3)c(C)o2)cc1 (stereo unspecified)	.	.	.	16µM*	.	21µM*
Nc1nc2c(ncn2[C@@H]2O[C@H](CNC(=O)[C@H](N)Cc3ccccc3)[C@@H](O)[C@H]2O)c(=O)[nH]1	.	.	.	-9%	0	-1%
COc1ccc(C(=O)c2coc3ccc(O)c(CN4CCCCC4)c23)cc1	-2%	-24%	2%	?	-11	?
CCCCOC(=O)c1ccc(NC(C)=O)cc1	?	2%	14%	4%	15	-10%
Nn1c(SCC(=O)N2CCOCC2)nnc1C1CC1	1%	12%	7%	4%	-5	-7%
CCOC(=O)c1sc(NC(=O)Cn2nnc3sc4c(c3c2=O)CCCC4)nc1C	0%	-36%	4%	-2%	29	-10%
CCOC(=O)c1c(NC(=O)CN2C(=O)NC3(CCCCC3)C2=O)sc(C)c1-c1ccc(C)cc1	?	?	-29%	18µM*	-2	21µM*
CC(C)(C)CN1CCNC[C@H]1Cc1cccc2ccccc12	20%	.	.	?	?	?
CCc1ccccc1NC(=O)CN(C)C(=O)c1cc(C2CC2)nc2c1cnn2C(C)C	2%	.	.	-24%	-5	-4%
CC(=O)OCCNc1cc(Sc2nc3ccccc3[nH]2)c2nonc2c1[N+](=O)[O-]	?	9%	-3%	2.3µM*	-101*	4.1µM*
Cn1cccc1C(=O)NCCc1ccc(Cl)cc1	?	?	15%	-13%	-12	23%
CC(O)(c1ccccc1)c1nc(-c2ccc3c(c2)OCO3)cs1 (stereo unspecified)	.	.	.	-14%	17	-18%
O=C1C(c2ccccc2)=[N+]([O-])c2ccccc21	?	.	.	5.2µM*	-88*	4.1µM*
N#Cc1ccccc1OCC(=O)NC1CCCCCC1	.	.	.	?	-20	?
